Compound activity: PubChem BioAssay, National Center for Advancing Translational Sciences (NCATS)
The list is not random: actives were taken first. Their share in the collection is about 8.2%.
ELG1 repair inh: inhibitors of ELG1-dependent DNA repair in HEK293T cells; HEK293T ELG1-luciferase reporter, luminescence, 16 h; DNA damage induced by 5-fluorouridine; Potency, µM (top dose mostly 46.1 µM), without a hit: at the top dose activity change, negative = inhibition, actives largely listed as inhibitors; 2.3% of 330,000 active; note: % is set by controls: 0 for no effect and ±100 for the full control effect; nearly all actives have a fitted effect of over 55% in size
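Reporter activity after DNA damage by 5-fluorouridine is monitored. Compound-treated cells incubate 16 hr at 37 °C, then ONE-Glo is added for 30 min before luminescence reading.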
KB-3-1 cytotox: KB-3-1 parental cell cytotoxicity; KB-3-1 viability, CellTiter-Glo ATP luminescence, 72 h; Potency, µM (doses to about 46.1 µM), hits mostly cytotoxic; 1.4% of 400,000 active; note: % is set by controls: 0 for no effect and ±100 for the full control effect; nearly all actives have a fitted effect of over 60% in size
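Multi-concentration cytotoxicity screen in KB-3-1 cells grown in DMEM lacking phenol red with 10% FBS. After 72 h at 37 °C with compound, ATP-dependent luminescence was recorded.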
SW480 rereplic: induces DNA re-replication in SW480 colon adenocarcinoma cells; 1.8% of 340,000 active; SW480 DNA re-replication, Hoechst DNA content imaging, 48 h; AID 624297; Potency, µM (series often up to 46.1 µM), without a hit: top-dose re-replication activation, hits mostly activators; note: % of control where 0% means no effect; nearly all actives have a fitted effect of over 55% in size
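Cells (250 per well) received 23 nL compound or DMSO by pin tool and were kept 48 hr at 37 C, 5% CO2. Nuclei were then stained with Hoechst for 40 min and scanned for DNA content.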
KB-V1 MDR tox: kills drug-selected multidrug resistant KB-V1 cells. 3.4% of 400,000 active. Potency, µM (highest dose often 46.1 µM), actives largely listed as cytotoxic. KB-V1 MDR cells viability, CellTiter-Glo, 72 h; note: % is set by controls: 0 for no effect and ±100 for the full control effect; nearly all actives have a fitted effect of over 60% in size
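In this primary screen, KB-V1 cells overexpressing P-gp are incubated with library compounds (lowest to highest concentration) for 72 h at 37 degrees C before a luminescent ATP viability read.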
MCF10A rerep: DNA re-replication induction in MCF 10a cells | MCF 10A DNA re-replication, Hoechst nuclear intensity, 48 h | Potency, µM (series often up to 46.1 µM), without a hit: at the highest dose activity, positive = re-replication, actives largely listed as activators | 2.9% of 350,000 active | AID 624296; note: % of control where 0% means no effect; nearly all actives have a fitted effect of over 50% in size
* hit, by the source's call; i = inactive; ? = inconclusive; nt = no result shown; ! = not active in a repeat; [ ] = remark or other dose. Calls come from the whole dose curve; as a rule, active = well fitted curve in the direction sought with a large enough effect; inconclusive = small, poorly fitted or top-dose-only effect, or another doubt; inactive = no such curve, though single readings can be large; an effect the other way counts as inactive or inconclusive. Potency is the fitted concentration of half-maximal effect.

SMILES | ELG1 repair inh | KB-3-1 cytotox | SW480 rereplic | KB-V1 MDR tox | MCF10A rerep
CCCCn1c(N)c(C(=O)NCCN2CCOCC2)c2nc3ccccc3nc21 | 5.8µM* | i | 18µM* | i | 21µM*
CCOC(=O)C1(CCOc2ccccc2)CCN(Cc2cccc(O)c2)CC1 | -14% | i | 3% | i | 13%
O=C1NC(=O)N(c2ccccc2)C(=O)/C1=C\c1ccc([N+](=O)[O-])s1 | -1% | i | 21µM* | i | ?
Nc1c(C(=O)NC2CCCC2)c2nc3ccccc3nc2n1CC1CCCO1 (centres undefined) | 15µM* | i | 15µM* | i | 7.3µM*
CCC(=NCC1CCCO1)c1c(O)n(-c2ccccc2)c(=O)[nH]c1=O (centres undefined) | -3% | i | 15% | i | -16%
Cc1cccc(N2CCc3c2nc2ccccc2c3N)c1 | ? | ? | 24% | ? | 15µM*
CCN(Cc1ccc(Cl)nc1)/C(=C/[N+](=O)[O-])NC | nt | nt | -2% | nt | 3%
c1ccc(-c2cc(-c3ccccc3)[n+](-c3ccccc3)c(-c3ccccc3)c2)cc1 | 2.3µM* | 4.6µM* | -4% | i | 21%
COCCCn1c(N)c(C(=O)Nc2ccccc2)c2nc3ccccc3nc21 | 16µM* | ? | 21µM* | i | ?
Cc1oc2cc3oc(=O)c(CCC(=O)N4CCCCC4)c(C)c3cc2c1C | nt | i | nt | i | nt
C=CCS(=O)(=O)N1CCC(CCOc2ccccc2)(C(=O)OCC)CC1 | ? | i | 7% | i | 7%
Nc1ccccc1C(=O)OCC(=O)N1CCc2ccccc21 | ? | i | 1% | i | 0%
Cc1ccc(-n2c(O)c(/C=C3/C(c4ccccc4)=Nc4ccccc43)c(=O)[nH]c2=O)cc1 | ? | 3.7µM* | 3.7µM* | ? | 5.2µM*
NC(=O)Nc1ccc(C(=O)OCC(=O)Nc2ccc(Cl)cc2C(=O)c2ccccc2)cc1 | 21µM* | i | -1% | i | ?
COC(=O)C1=C(c2ccc(-c3ccccc3)c(F)c2)C[C@@H]2CC[C@H]1N2C(=O)NC1Cc2ccccc2C1 | -4% | ? | 3.7µM* | i | -44%
Cc1c(C(=O)N2CCOCC2)sc2nc(-c3ccccc3)cn12 | ? | i | -9% | 23µM* | -12%
CC(C)NC(=O)C(C)N1CCN(S(=O)(=O)c2ccc3ccccc3c2)CC1 (centres undefined) | ? | i | 4% | i | -2%
N#Cc1cc2c(nc1SCC(=O)Nc1ccc(F)c(Cl)c1)C1CCN2CC1 | nt | i | nt | 15µM* | nt
O=c1oc2ccccc2n1CCCOc1ccccc1 | ? | i | -17% | i | 5%
Nc1c(C(=O)NCCc2ccccc2)c2nc3ccccc3nc2n1CCN1CCOCC1 | ? | i | 8% | 23µM* | 1%
COC(=O)C1=C(c2ccc(-c3ccccc3)c(F)c2)C[C@@H]2CC[C@H]1N2C(=O)NCCO | -3% | ? | 0% | ? | 15%
CCC(=NCCO)c1c(O)n(C2CCCCC2)c(=O)[nH]c1=O | ? | i | 1% | i | 1%
C[C@H](CCC(=O)O)[C@H]1CC[C@@H]2[C@@H]3[C@@H](O)C[C@H]4C[C@@H](O)CC[C@@]4(C)[C@H]3CC[C@@]21C | nt | nt | -4%[20.6 µM] | nt | -6%[20.6 µM]
